# Experimental data as given in PubChem BioAssay (NCATS).
# “And” between values parts separate entries of the source, which are not always exact repeats. Equal entries are not always repeated. Records with an inconclusive call do not appear. Where a call stands in place of a potency, no number is given. The source made the active and inactive calls. Unless noted, calls follow the shape of the dose curve; as a rule, active = well fitted inhibition curve with a large enough effect; inconclusive = small, poorly fitted or top-dose-only effect; inactive = flat fitted curve, though single readings scatter.
# What was measured:
# [1] = molecular target: Ubiquitin carboxyl-terminal hydrolase 1 (Homo sapiens) (UniProt O94782); test: Inhibitors of USP1/UAF1: Pilot qHTS (AID 504865);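 also: rhodamine fluorescence freed from ubiquitin-rhodamine substrate followed over time; top concentration of the series differs between compounds; nearly all actives have a fitted effect of over 35% in size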
# Method in brief: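 Deubiquitinase activity followed as kinetic rhodamine fluorescence release from 150 nM Ub-Rho. 1 nM USP1/UAF1 with compound, after 15 min room-temperature preincubation, in HEPES pH 7.8 buffer containing TCEP, EDTA, BSA and Tween-20.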
# [2] = molecular target: Glucocorticoid receptor (Homo sapiens) (UniProt P04150); test: qHTS assay for small molecule agonists of glucocorticoid receptor signaling (AID 588532; active = well fitted curve in the direction sought with a large enough effect in the signal ratio, with a control signal flat; the % refers to the signal ratio); conditions: HeLa MMTV-bla, beta-lactamase ratio, agonist, 18 h; stronger effect = higher value; percent of dexamethasone control, DMSO zero
# Method in brief: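 Cells were plated and rested 3-5 h at 37 C, compounds were added in titration and incubated 18 h, then CCF4 substrate was loaded for 2 h at RT before reading blue/green fluorescence. EC50 came from Hill-equation fitting.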
# [3] = molecular target: Glucocorticoid receptor (Homo sapiens) (UniProt P04150); test: qHTS assay for small molecule antagonists of glucocorticoid receptor signaling (AID 588533; active = well fitted inhibition curve with a large enough effect in the signal ratio, with a control signal flat, not every such curve was filed as active; the % refers to the signal ratio;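 also: cells stimulated with 2 nM dexamethasone as agonist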)
# Method in brief: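 Antagonist-mode qHTS: compound titrations added to GRE-bla HeLa cells, then dexamethasone 2 nM final; 18 h, 37 C. CCF4 FRET fluorescence normalized to dexamethasone and DMSO; IC50 from Hill fit.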
# [4] = molecular target: Estrogen receptor (Homo sapiens) (UniProt P03372); test: qHTS assay for small molecule antagonists of estrogen receptor alpha signaling (AID 588513; active = well fitted curve in the direction sought with a large enough effect in the signal ratio, with a control signal flat, not every such curve was filed as active; the % refers to the signal ratio)
# Method in brief: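 Antagonist mode: inhibition of 0.5 nM 17-beta-estradiol-driven beta-lactamase reporter in HEK 293 ER-alpha-UAS-bla cells, 18 h at 37C, CCF4 readout after 2 h at RT. Normalised to estradiol and DMSO; titration fitted to Hill.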
# [5] = molecular target: Estrogen receptor (Homo sapiens) (UniProt P03372); test: qHTS assay for small molecule agonists of estrogen receptor alpha signaling (AID 588514; calls by dose curve; also: nearly all actives have a fitted effect of over 70% in size)
# Method in brief: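 Efficacy is expressed against 20 nM 17-beta-estradiol (100%) and DMSO basal (0%); EC50 from Hill equation. Assay: beta-lactamase reporter in ER-alpha-UAS-bla HEK 293 cells, 18 h compound incubation, CCF4 detection.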
# [6] = qHTS assay for small molecule antagonists of peroxisome proliferator-activated receptor delta signaling (AID 588535; active = well fitted inhibition curve with a large enough effect in the signal ratio, with a control signal flat, not every such curve was filed as active; the % refers to the signal ratio;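 as to max response: cells co-treated with a PPAR-delta agonist as stimulator during compound exposure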); conditions: HEK293T PPARd-UAS-bla, beta-lactamase FRET ratio, 18 h; 460 nm channel
# Method in brief: (§1)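 Fluorescence from CCF4-loaded GeneBLAzer PPAR-delta-UAS-bla HEK293T cells (2 hrs RT loading) quantified reporter inhibition after an 18 hr, 37 C compound exposure across a titration.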
# [7] = molecular target: Peroxisome proliferator-activated receptor delta (Homo sapiens) (UniProt Q03181); test: as above
# Method in brief: as §1
# [8] = molecular target: Peroxisome proliferator-activated receptor gamma (Homo sapiens) (UniProt P37231); test: qHTS assay for small molecule agonists of peroxisome proliferator-activated receptor gamma signaling (AID 588536; active = well fitted curve in the direction sought with a large enough effect in the signal ratio, with a control signal flat, not every such curve was filed as active; the % refers to the signal ratio)
# Method in brief: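 Using GeneBLAzer HEK293 cells, response was quantified by CCF4 fluorescence and normalized between basal DMSO (0%) and rosiglitazone 2 uM (100%); curves yielded half-maximal stimulation concentration and efficacy.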
# [9] = molecular target: Peroxisome proliferator-activated receptor gamma (Homo sapiens) (UniProt P37231); test: qHTS assay for small molecule antagonists of peroxisome proliferator-activated receptor gamma signaling (AID 588537; active = well fitted inhibition curve with a large enough effect in the signal ratio, with a control signal flat, not every such curve was filed as active; the % refers to the signal ratio; also: potency is read from the fitted curve at half-maximal effect)
# Method in brief: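 Fluorescence at 460 and 530 nm (405 nm excitation) reported beta-lactamase cleavage of CCF4 after 2 h room-temperature loading. HEK293 reporter cells in 1% charcoal/dextran-treated FBS had received compound and rosiglitazone for 16 h.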
# [10] = molecular target: Androgen receptor (Homo sapiens) (UniProt P10275); test: qHTS assay for small molecule agonists of androgen receptor signaling (AID 588515; active = well fitted curve in the direction sought with a large enough effect in the signal ratio, with a control signal flat; the % refers to the signal ratio); conditions: AR-UAS-bla HEK293, beta-lactamase ratio, agonist 16 h; stronger effect = higher value
# Method in brief: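 Stimulation of an AR-responsive β-lactamase reporter in GripTite HEK293 cells was measured after 16 h compound exposure at 37 °C, via CCF4 fluorescence after 2 h RT. EC50 from Hill fits, normalized to R1881 at 30 nM.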
# [11] = molecular target: Androgen receptor (Homo sapiens) (UniProt P10275); test: qHTS assay for small molecule antagonists of androgen receptor signaling (AID 588516; active = well fitted curve in the direction sought with a large enough effect in the signal ratio, with a control signal flat, not every such curve was filed as active; the % refers to the signal ratio)
# Method in brief: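 Antagonist mode: inhibition of R1881-stimulated (10 nM final) bla reporter in GeneBLAzer AR HEK 293 cells, 16 h at 37C, compounds titrated. IC50 and efficacy from Hill-equation fits of 405/460–530 nm FRET ratios.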
# [12] = molecular target: Bile acid receptor (Homo sapiens) (UniProt Q96RI1); test: qHTS assay for small molecule antagonists of farnesoid X receptor signaling (AID 588526; calls by dose curve)
# Method in brief: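 Antagonist mode: titrated compounds tested against chenodeoxycholic acid stimulation (normalized to 50 uM CDCA and DMSO) in GeneBLAzer HEK293T cells for 16 h. Beta-lactamase read by CCF4 fluorescence; IC50 from Hill fits.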
# [13] = molecular target: DNA dC->dU-editing enzyme APOBEC-3G (Homo sapiens) (UniProt Q9HC16); test: qHTS for inhibitors of Vif-A3G interactions: Validation (AID 588379)
# Method in brief: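 Yellow fluorescence (Ex 488, Em 500-530) of Vif-coexpressing HeLa A3G-eYFP cells, scanned by Acumen cytometer, reports blocked A3G degradation. Cells plated at 700/well overnight at 37 deg C before compound addition, then a further overnight compound incubation at 37 deg C.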
# Peroxisome proliferator-activated receptor delta (Homo sapiens), sequence (Q03181 whole entry, looked up): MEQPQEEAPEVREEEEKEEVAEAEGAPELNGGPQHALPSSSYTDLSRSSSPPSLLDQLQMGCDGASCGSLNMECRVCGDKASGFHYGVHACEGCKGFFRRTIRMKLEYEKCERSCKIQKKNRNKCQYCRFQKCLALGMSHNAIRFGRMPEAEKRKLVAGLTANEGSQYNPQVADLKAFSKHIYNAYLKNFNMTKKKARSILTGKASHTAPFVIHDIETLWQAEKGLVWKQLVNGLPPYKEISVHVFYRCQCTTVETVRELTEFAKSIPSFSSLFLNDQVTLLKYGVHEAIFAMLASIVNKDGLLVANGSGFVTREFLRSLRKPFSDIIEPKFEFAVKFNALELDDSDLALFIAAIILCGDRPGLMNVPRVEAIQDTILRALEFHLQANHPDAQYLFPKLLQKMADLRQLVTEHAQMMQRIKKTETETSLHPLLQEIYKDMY
# Androgen receptor (Homo sapiens), sequence (P10275 whole entry, looked up): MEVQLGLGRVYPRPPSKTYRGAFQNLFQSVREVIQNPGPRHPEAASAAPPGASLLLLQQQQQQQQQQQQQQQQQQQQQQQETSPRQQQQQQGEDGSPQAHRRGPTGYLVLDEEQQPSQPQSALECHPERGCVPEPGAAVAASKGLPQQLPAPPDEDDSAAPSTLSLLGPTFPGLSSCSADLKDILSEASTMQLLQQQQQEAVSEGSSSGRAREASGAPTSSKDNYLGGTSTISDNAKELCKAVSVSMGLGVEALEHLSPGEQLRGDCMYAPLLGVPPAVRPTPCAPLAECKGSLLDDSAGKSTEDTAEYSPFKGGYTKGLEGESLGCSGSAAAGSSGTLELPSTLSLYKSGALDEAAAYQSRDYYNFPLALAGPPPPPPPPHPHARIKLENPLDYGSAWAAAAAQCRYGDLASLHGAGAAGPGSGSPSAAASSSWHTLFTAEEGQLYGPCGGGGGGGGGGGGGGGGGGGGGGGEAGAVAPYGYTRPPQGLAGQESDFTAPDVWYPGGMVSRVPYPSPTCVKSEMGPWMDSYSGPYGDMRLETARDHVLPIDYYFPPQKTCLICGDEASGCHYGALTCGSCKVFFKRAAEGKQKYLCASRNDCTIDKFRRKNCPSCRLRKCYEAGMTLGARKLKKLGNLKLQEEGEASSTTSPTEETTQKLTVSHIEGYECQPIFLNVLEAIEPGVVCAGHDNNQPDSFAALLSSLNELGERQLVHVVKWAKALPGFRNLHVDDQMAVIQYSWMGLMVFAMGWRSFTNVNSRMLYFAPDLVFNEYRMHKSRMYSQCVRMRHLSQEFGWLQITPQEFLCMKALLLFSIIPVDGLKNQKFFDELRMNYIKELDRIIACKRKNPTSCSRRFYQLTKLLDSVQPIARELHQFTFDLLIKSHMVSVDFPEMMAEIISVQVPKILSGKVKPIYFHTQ
# Peroxisome proliferator-activated receptor gamma (Homo sapiens), sequence (P37231 whole entry, looked up): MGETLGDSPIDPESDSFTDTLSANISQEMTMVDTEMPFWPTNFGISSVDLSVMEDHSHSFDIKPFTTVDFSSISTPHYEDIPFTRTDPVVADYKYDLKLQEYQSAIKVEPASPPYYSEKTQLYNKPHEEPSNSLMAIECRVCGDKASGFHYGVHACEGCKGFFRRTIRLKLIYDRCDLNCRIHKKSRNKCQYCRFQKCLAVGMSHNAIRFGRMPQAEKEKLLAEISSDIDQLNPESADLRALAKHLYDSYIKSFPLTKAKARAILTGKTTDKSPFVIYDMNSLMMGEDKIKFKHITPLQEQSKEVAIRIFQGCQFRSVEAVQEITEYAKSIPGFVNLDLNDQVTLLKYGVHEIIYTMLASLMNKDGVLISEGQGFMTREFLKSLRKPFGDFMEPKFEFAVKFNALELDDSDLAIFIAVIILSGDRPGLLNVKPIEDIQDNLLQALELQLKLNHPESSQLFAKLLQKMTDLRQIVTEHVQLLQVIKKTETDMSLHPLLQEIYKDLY
# Glucocorticoid receptor (Homo sapiens), sequence (P04150 whole entry, looked up): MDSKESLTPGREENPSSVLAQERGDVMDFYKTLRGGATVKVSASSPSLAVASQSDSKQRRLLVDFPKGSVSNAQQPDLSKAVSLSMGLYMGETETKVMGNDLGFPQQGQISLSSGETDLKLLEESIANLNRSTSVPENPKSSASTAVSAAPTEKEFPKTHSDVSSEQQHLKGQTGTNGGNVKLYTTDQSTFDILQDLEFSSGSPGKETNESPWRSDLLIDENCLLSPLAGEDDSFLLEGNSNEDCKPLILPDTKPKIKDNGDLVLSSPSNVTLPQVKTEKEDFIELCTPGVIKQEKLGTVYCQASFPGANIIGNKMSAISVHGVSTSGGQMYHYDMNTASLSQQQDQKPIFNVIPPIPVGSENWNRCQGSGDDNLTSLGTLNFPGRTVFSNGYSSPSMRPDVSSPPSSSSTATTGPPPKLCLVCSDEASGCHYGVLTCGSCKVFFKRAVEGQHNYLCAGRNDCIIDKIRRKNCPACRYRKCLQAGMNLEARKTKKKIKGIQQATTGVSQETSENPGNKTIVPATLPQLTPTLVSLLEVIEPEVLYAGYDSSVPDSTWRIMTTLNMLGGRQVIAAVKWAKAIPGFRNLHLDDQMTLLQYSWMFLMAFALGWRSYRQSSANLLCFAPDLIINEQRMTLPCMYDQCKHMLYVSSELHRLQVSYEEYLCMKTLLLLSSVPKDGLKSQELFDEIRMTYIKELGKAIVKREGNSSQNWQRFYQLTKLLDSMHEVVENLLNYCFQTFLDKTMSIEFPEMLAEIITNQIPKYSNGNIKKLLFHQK
# Ubiquitin carboxyl-terminal hydrolase 1 (Homo sapiens), sequence (O94782 whole entry, looked up): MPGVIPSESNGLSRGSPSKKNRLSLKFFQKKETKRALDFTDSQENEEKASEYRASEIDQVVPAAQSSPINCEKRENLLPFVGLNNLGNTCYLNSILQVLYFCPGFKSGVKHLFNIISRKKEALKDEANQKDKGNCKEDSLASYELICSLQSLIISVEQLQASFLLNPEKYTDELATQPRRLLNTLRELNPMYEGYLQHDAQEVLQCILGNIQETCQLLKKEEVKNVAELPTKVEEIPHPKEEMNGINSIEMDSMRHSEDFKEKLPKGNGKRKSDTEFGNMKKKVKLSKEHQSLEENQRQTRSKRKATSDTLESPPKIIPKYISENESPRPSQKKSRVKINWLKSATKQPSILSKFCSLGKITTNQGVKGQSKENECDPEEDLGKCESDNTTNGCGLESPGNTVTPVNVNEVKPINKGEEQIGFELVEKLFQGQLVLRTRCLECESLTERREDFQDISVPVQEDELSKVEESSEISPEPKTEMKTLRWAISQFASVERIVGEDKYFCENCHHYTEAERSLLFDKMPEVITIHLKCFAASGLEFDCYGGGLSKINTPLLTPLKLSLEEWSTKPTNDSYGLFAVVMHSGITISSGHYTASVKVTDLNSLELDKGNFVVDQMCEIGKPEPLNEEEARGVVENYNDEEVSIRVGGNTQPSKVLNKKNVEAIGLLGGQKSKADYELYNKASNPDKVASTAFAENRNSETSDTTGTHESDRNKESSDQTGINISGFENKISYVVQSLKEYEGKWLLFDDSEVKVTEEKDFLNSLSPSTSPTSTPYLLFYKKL
# Estrogen receptor (Homo sapiens), sequence (P03372 whole entry, looked up): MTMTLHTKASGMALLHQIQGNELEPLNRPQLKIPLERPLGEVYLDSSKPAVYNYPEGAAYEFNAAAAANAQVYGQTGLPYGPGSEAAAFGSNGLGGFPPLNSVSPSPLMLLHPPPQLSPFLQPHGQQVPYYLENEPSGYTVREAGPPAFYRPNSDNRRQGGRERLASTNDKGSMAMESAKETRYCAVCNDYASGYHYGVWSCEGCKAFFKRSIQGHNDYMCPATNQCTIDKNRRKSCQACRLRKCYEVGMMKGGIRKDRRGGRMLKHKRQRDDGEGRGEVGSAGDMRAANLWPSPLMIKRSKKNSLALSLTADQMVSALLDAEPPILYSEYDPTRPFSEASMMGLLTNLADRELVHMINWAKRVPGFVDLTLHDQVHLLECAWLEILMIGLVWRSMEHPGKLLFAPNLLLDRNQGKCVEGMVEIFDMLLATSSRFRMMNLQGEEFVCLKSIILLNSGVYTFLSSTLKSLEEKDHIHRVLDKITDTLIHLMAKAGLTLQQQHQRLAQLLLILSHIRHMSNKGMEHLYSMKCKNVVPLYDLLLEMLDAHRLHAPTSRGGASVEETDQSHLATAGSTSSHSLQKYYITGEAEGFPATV
# Bile acid receptor (Homo sapiens), sequence (Q96RI1 whole entry, looked up): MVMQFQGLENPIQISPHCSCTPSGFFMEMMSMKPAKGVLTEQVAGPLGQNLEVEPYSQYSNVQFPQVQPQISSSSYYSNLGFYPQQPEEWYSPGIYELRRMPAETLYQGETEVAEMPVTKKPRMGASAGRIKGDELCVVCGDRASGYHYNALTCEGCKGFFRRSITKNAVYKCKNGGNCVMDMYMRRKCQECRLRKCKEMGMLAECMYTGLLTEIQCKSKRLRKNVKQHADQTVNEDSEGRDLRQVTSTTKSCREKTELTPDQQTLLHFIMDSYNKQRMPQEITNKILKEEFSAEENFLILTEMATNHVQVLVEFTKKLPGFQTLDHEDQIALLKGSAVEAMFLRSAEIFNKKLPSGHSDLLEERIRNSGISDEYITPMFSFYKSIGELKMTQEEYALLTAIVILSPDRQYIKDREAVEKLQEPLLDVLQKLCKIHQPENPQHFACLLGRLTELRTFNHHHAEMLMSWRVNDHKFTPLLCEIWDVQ
# DNA dC->dU-editing enzyme APOBEC-3G (Homo sapiens), sequence (Q9HC16 whole entry, looked up): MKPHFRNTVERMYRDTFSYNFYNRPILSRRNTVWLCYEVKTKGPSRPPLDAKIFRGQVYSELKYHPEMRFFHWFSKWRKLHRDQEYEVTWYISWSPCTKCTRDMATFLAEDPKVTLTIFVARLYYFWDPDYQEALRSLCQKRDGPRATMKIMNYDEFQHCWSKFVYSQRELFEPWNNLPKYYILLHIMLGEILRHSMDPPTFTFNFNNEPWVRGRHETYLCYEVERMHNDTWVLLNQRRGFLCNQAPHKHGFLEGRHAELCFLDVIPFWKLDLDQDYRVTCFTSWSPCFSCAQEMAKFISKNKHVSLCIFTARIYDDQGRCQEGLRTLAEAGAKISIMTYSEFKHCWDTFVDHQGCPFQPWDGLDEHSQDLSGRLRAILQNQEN
structure (smiles),measurement,setting,value
C[C@]12CCC(=O)C=C1CC[C@@H]1[C@H]2[C@@H](O)C[C@@]2(C)[C@H]1CC[C@]2(O)C(=O)CO,Potency,[1],inactive
CC(C)(S)[C@@H](N)C(=O)O,Potency,[1],inactive
Nc1ccc(S(N)(=O)=O)cc1,Potency,[1],inactive
same,activation,[2],9.11% (inactive)
same,outcome,[3],inactive
CCOc1cc(CC(=O)N[C@@H](CC(C)C)c2ccccc2N2CCCCC2)ccc1C(=O)O,Potency,[1],inactive
CCc1nc(N)nc(N)c1-c1ccc(Cl)cc1,Potency,[1],inactive
same,outcome,[4],inactive
same,outcome,[5],inactive
same,activation,[2],6.7% (inactive) and -0.85% (inactive)
same,outcome,[3],inactive
same,max response,[6],-4.91%
same,outcome,[7],inactive
Nc1cccc2c1CN(C1CCC(=O)NC1=O)C2=O (configuration not stated),Potency,[1],inactive
N=C(N)c1ccc2cc(OC(=O)c3ccc(N=C(N)N)cc3)ccc2c1,Potency,[1],inactive
CS(=O)(=O)OCCCCOS(C)(=O)=O,Potency,[1],inactive
same,outcome,[4],inactive
same,outcome,[5],inactive
same,max response,[6],-16.8% and 23.8% and -11.6%
same,outcome,[7],inactive
same,outcome,[8],inactive
same,Potency,[9],inactive
Cc1ccc(C)c(OCCCC(C)(C)C(=O)O)c1,Potency,[1],inactive
same,outcome,[4],inactive
same,outcome,[5],inactive
same,activation,[10],4.9% (inactive) and 2.29% (inactive)
same,outcome,[11],inactive
same,outcome,[12],inactive
same,max response,[6],34%
same,outcome,[7],inactive
N[C@@H](Cc1cc(I)c(Oc2cc(I)c(O)c(I)c2)c(I)c1)C(=O)O,activation,[2],-13.7% (inactive)
same,outcome,[8],inactive
same,Potency,[9],39.8 µM (active)
Cc1nc(Nc2ncc(C(=O)Nc3c(C)cccc3Cl)s2)cc(N2CCN(CCO)CC2)n1,Potency,[1],inactive
Cc1ncc([N+](=O)[O-])n1CC(C)O (configuration not stated),Potency,[1],inactive
Oc1ccc(OCc2ccccc2)cc1,Potency,[1],inactive
CCOC(=O)C1=C(O)C(=O)N(Cc2ccccc2)C1,outcome,[13],inactive
